Test results reported in the supplement of paper PMC10849652.
The full data set covers some 7,900 targets. This sample favours those with a hit. About 0.6% of all pairs of compound and target were hits.

Assays:
Assay in all cases: log2 fold change, soluble protein after heating vs DMSO (PISA); higher = thermal stabilisation; K562 cells, 10 uM, 30 min; active = over 0.2 and 3.5 SD of the protein, either way, in both replicates (recomputed)
[1] = compound: CS(=O)(=O)c1ccc(-c2cnc(N)c(C(=O)Nc3ccccc3)n2)cc1
Procedure, shortened: (§1)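 K562 cells at 2×10^6 cells/mL were given 10 μM compound for 30 min. Aliquots then went through 3 min of heating across 48°C-58°C, were pooled, and were extracted in PBS with 0.5% NP-40 at 4°C, and the supernatant after 21,000xg for 90 min was quantified by TMTpro 16plex LC-MS/MS with channel sums equalised. Thermal stability relative to control samples, from duplicates, is given as log2 fold change.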

crizotinib = compound: C[C@@H](Oc1cc(-c2cnn(C3CCNCC3)c2)cnc1N)c1c(Cl)ccc(F)c1Cl [crizotinib]
Procedure, shortened: as §1

[2] = compound: C[C@@H]1COCCN1C2=NC(=NC(=C2)C3(CC3)S(=O)(=O)C)C4=C5C=CNC5=CC=C4
Procedure, shortened: as §1

[3] = compound: C[C@H](C1=CC=C(C=C1)C(=O)NC2=C3C=CNC3=NC=C2)N
Procedure, shortened: as §1

duvelisib = compound: C[C@H](Nc1ncnc2nc[nH]c12)c1cc2cccc(Cl)c2c(=O)n1-c1ccccc1 [duvelisib]
Procedure, shortened: as §1

gandotinib = compound: Cc1cc(Nc2cc(CN3CCOCC3)c3nc(C)c(Cc4ccc(Cl)cc4F)n3n2)n[nH]1 [gandotinib]
Procedure, shortened: as §1

tozasertib = compound: Cc1cc(Nc2cc(N3CCN(C)CC3)nc(Sc3ccc(NC(=O)C4CC4)cc3)n2)n[nH]1 [tozasertib]
Procedure, shortened: as §1

[4] = compound: Cc1cc(SCc2sc(-c3ccc(C(F)(F)F)cc3)nc2C)ccc1OCC(=O)O
Procedure, shortened: as §1

doramapimod = compound: Cc1ccc(-n2nc(C(C)(C)C)cc2NC(=O)Nc2ccc(OCCN3CCOCC3)c3ccccc23)cc1 [doramapimod]
Procedure, shortened: as §1

ispinesib = compound: Cc1ccc(C(=O)N(CCCN)[C@@H](c2nc3cc(Cl)ccc3c(=O)n2Cc2ccccc2)C(C)C)cc1 [ispinesib]
Procedure, shortened: as §1

bafetinib = compound: Cc1ccc(NC(=O)c2ccc(CN3CC[C@H](N(C)C)C3)c(C(F)(F)F)c2)cc1Nc1nccc(-c2cncnc2)n1 [bafetinib]
Procedure, shortened: as §1

[5] = compound: Cc1cccc(CC(=O)N2CCc3c2ccc(-c2cn(C)c4ncnc(N)c24)c3F)n1
Procedure, shortened: as §1

nilotinib = compound: Cc1cn(-c2cc(NC(=O)c3ccc(C)c(Nc4nccc(-c5cccnc5)n4)c3)cc(C(F)(F)F)c2)cn1 [nilotinib]
Procedure, shortened: as §1

[6] = compound: Cc1nc(Nc2n[nH]c3c2CN(C(=O)N[C@H](CN(C)C)c2ccccc2)C3(C)C)c2sccc2n1
Procedure, shortened: as §1

dasatinib = compound: Cc1nc(Nc2ncc(C(=O)Nc3c(C)cccc3Cl)s2)cc(N2CCN(CCO)CC2)n1 [dasatinib]
Procedure, shortened: as §1

[7] = compound: Cc1ncc(-c2ccnc(Nc3ccc(S(C)(=O)=O)cc3)n2)n1C(C)C
Procedure, shortened: as §1

[8] = compound: Cn1cc(-c2ccc3c(c2)CCN3C(=O)Cc2cccc(C(F)(F)F)c2)c2c(N)ncnc21
Procedure, shortened: as §1

[9] = compound: Cn1cc(-c2ccc3nnc(C(F)(F)c4ccc5ncccc5c4)n3n2)cn1
Procedure, shortened: as §1

tipifarnib = compound: Cn1cncc1[C@@](N)(c1ccc(Cl)cc1)c1ccc2c(c1)c(-c1cccc(Cl)c1)cc(=O)n2C [tipifarnib]
Procedure, shortened: as §1

mubritinib = compound: FC(F)(F)c1ccc(/C=C/c2nc(COc3ccc(CCCCn4ccnn4)cc3)co2)cc1 [mubritinib]
Procedure, shortened: as §1

Measured: log2 fold change

TRIP10 isoform 2 (UniProt Q15642)
UniProt Q15642, sequence (Q15642 whole entry, looked up): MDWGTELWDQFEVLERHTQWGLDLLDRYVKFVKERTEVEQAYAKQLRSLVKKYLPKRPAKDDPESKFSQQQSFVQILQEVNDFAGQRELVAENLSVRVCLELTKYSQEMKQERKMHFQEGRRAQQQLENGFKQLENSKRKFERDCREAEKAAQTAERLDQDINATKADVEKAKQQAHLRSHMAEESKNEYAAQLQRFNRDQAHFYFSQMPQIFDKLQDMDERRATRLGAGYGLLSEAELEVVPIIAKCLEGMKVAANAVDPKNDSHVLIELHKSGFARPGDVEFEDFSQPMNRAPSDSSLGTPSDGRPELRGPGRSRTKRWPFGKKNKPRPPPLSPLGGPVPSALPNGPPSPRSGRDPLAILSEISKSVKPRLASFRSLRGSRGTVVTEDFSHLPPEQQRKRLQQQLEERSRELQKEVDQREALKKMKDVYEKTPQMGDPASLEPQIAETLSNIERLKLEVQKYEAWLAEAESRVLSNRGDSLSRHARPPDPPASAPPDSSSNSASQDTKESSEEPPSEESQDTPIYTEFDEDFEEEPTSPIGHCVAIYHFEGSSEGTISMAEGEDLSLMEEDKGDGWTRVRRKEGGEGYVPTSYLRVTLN
inactive: [1] 0.132 | crizotinib 0.056 | [2] -0.007 | [3] 0.108 | duvelisib 0.001 | gandotinib 0.147 | tozasertib 0.101 | [4] -0.089 | doramapimod -0.035 | ispinesib 0.309 | bafetinib -0.019 | [5] 0.026 | nilotinib 0.005 | [6] -0.174 | dasatinib 0.035 | [7] -0.162 | [8] -0.033 | [9] -0.135 | tipifarnib -0.04 | mubritinib 0.142

TMTC3 (UniProt Q6ZXV5)
UniProt Q6ZXV5, sequence (Q6ZXV5 whole entry, looked up): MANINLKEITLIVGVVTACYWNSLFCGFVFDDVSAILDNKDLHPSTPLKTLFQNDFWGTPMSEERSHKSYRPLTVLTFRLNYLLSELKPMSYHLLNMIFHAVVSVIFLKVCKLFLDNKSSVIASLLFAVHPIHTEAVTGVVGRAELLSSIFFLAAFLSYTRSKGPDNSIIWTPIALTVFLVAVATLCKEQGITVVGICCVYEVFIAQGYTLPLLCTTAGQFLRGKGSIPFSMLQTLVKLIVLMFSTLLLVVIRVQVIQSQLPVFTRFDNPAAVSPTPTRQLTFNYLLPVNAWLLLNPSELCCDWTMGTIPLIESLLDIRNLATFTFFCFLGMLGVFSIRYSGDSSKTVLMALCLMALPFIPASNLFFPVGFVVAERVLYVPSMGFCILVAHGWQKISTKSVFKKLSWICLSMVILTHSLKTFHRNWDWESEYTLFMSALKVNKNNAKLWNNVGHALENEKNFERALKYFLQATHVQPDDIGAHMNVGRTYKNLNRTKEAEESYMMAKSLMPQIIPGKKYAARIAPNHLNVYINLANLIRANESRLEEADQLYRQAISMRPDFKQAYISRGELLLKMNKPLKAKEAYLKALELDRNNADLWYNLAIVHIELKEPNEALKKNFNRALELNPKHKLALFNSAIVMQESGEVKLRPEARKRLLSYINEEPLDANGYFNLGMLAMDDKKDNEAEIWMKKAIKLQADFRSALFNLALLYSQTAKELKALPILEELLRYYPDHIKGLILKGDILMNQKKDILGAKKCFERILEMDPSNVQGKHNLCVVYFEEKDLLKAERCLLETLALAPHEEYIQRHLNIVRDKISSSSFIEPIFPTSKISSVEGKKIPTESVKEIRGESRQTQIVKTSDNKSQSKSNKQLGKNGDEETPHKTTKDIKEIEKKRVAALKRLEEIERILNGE
inactive: [1] 0.054 | crizotinib -0.088 | [2] -0.052 | [3] 0.072 | duvelisib -0.017 | gandotinib -0.039 | tozasertib -0.012 | [4] 0.038 | doramapimod 0.018 | ispinesib -0.188 | bafetinib -0.07 | [5] -0.02 | nilotinib -0.036 | [6] 0 | dasatinib -0.055 | [7] 0.015 | [8] -0.051 | [9] 0.061 | tipifarnib -0.018 | mubritinib 0.011

TNPO1 (UniProt Q92973)
UniProt Q92973, sequence (Q92973 whole entry, looked up): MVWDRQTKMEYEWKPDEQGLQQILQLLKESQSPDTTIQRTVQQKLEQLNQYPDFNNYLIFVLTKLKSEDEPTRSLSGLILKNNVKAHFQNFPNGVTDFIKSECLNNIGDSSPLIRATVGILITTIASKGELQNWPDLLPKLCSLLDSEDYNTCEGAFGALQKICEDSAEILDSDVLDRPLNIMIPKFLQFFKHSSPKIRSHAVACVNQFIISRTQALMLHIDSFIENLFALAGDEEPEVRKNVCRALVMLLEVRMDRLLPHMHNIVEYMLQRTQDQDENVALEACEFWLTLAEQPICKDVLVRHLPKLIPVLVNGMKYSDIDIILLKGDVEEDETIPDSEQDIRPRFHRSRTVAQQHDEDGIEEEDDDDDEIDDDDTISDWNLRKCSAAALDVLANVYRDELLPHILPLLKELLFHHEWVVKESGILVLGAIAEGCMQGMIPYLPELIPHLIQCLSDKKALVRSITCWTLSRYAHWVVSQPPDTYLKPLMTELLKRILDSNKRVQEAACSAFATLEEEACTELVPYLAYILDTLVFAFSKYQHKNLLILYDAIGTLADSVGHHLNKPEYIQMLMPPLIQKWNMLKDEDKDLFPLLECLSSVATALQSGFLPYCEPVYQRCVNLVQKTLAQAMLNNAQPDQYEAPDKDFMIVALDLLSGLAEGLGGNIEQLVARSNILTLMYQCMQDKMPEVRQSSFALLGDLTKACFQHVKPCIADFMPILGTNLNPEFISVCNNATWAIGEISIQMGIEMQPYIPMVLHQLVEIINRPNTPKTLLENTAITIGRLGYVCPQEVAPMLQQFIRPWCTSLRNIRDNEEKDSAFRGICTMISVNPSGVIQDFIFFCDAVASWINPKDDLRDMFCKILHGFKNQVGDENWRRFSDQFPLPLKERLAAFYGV
inactive: [1] -0.008 | crizotinib -0.034 | [2] 0.058 | [3] -0.116 | duvelisib 0.002 | gandotinib -0.128 | tozasertib 0.052 | [4] 0.011 | doramapimod -0.034 | ispinesib -0.113 | bafetinib -0.104 | [5] 0.022 | nilotinib -0.037 | [6] -0.128 | dasatinib -0.067 | [7] -0.079 | [8] -0.034 | [9] 0.009 | tipifarnib -0.026 | mubritinib 0.005

UBE2E3 (UniProt Q969T4)
UniProt Q969T4, sequence (Q969T4 whole entry, looked up): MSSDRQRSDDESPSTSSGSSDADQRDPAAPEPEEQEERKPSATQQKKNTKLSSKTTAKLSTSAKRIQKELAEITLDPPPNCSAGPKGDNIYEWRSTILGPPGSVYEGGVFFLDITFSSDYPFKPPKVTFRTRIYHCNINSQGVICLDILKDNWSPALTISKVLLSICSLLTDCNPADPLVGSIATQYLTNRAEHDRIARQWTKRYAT
inactive: [1] 0.008 | crizotinib 0 | [2] 0.219 | [3] 0.008 | duvelisib 0.025 | gandotinib -0.052 | tozasertib 0.061 | [4] 0.034 | doramapimod 0.03 | ispinesib -0.005 | bafetinib -0.029 | [5] -0.029 | nilotinib -0.126 | [6] 0.023 | dasatinib -0.113 | [7] 0.025 | [8] -0.028 | [9] -0.004 | tipifarnib -0.131 | mubritinib 0.056

VDAC1 (UniProt P21796)
UniProt P21796, sequence (P21796 whole entry, looked up): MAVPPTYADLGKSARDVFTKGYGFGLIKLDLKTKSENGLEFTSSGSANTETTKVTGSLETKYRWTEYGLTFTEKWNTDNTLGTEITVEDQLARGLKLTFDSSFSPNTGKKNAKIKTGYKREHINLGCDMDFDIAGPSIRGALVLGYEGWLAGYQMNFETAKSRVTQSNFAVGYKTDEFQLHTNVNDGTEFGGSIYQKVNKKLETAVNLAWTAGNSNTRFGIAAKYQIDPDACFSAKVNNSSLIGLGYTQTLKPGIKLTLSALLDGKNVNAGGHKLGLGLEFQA
inactive: [1] 0 | crizotinib 0.076 | [2] -0.004 | [3] -0.063 | duvelisib -0.002 | gandotinib 0.017 | tozasertib 0 | [4] -0.031 | doramapimod -0.024 | ispinesib 0.034 | bafetinib -0.039 | [5] -0.037 | nilotinib 0.006 | [6] 0.025 | dasatinib 0.035 | [7] -0.005 | [8] 0.02 | [9] 0.008 | tipifarnib 0.017 | mubritinib 0.02

TMEM208 (UniProt Q9BTX3)
UniProt Q9BTX3, sequence (Q9BTX3 whole entry, looked up): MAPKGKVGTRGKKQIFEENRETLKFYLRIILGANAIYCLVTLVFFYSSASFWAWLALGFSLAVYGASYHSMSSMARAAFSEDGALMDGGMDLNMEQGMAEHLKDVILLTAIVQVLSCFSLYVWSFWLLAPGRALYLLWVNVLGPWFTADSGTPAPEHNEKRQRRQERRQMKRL
inactive: [1] -0.09 | crizotinib -0.119 | [2] 0.134 | [3] -0.004 | duvelisib -0.039 | gandotinib 0.086 | tozasertib -0.035 | [4] 0.076 | doramapimod 0.019 | ispinesib -0.243 | bafetinib -0.131 | [5] 0.097 | nilotinib -0.101 | [6] 0.092 | dasatinib -0.19 | [7] 0.185 | [8] -0.024 | [9] 0.01 | tipifarnib -0.223 | mubritinib 0.062

TRMT61A (UniProt Q96FX7)
UniProt Q96FX7, sequence (Q96FX7 whole entry, looked up): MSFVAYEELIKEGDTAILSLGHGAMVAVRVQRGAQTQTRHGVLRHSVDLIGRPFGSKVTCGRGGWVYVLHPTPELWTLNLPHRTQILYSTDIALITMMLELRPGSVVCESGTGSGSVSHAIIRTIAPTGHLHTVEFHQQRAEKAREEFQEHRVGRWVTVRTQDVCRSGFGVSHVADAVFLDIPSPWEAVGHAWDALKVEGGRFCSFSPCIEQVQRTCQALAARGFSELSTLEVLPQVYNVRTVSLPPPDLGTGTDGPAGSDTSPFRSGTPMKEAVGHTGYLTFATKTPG
inactive: [1] -0.017 | crizotinib -0.046 | [2] -0.201 | [3] 0.168 | duvelisib -0.004 | gandotinib 0.168 | tozasertib -0.016 | [4] 0.106 | doramapimod 0.011 | ispinesib -0.093 | bafetinib -0.051 | [5] 0.047 | nilotinib 0.036 | [6] 0.046 | dasatinib 0.011 | [7] -0.07 | [8] -0.11 | [9] -0.016 | tipifarnib 0.043 | mubritinib -0.125

UBE2Q1 (UniProt Q7Z7E8)
UniProt Q7Z7E8, sequence (Q7Z7E8 whole entry, looked up): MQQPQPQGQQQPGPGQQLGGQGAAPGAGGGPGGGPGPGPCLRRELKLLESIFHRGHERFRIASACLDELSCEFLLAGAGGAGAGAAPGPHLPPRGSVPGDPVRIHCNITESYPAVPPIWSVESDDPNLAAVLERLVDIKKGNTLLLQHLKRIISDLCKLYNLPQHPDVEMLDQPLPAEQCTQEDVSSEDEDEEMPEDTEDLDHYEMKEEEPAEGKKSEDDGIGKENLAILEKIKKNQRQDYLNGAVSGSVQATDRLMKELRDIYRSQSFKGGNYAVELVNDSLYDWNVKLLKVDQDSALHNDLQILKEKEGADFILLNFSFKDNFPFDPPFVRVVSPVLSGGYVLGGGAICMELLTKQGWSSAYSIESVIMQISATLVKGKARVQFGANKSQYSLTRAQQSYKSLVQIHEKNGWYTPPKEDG
inactive: [1] 0 | crizotinib -0.061 | [2] 0.092 | [3] 0.004 | duvelisib 0.003 | gandotinib -0.196 | tozasertib 0.036 | [4] 0.07 | doramapimod 0.029 | ispinesib -0.001 | bafetinib -0.029 | [5] 0.015 | nilotinib -0.134 | [6] -0.103 | dasatinib -0.101 | [7] -0.046 | [8] -0.012 | [9] 0.027 | tipifarnib -0.103 | mubritinib 0.006
